# Compound activity (PubChem BioAssay)
# HCMV antiviral: blocks human cytomegalovirus replication; HFF cells, HCMV-luciferase reporter, 72 h; hits give low values; activity change, negative = inhibition, % at 57.5 µM; hit rate 4.5% among 410,000; in the data active = activity change below about -60%; inconclusive = no clear call, values can overlap the other calls; inactive = above about -39%; note: % is set by controls: 0 for no effect and ±100 for the full control effect
#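 Inhibition of viral replication was scored as loss of reporter luminescence in HFFs infected with HCMV-luciferase (MOI 1 PFU/cell) for 72 h; compounds tested at 2 doses, normalized to buffer and Salinomycin controls.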
# Marburg entry inh: Marburg virus entry inhibition. Marburg virus pseudotyped entry inhibition, cell reporter. AID 540276. Potency, µM (titrated, usually from 37.8 µM), without a hit: at the highest dose activity change, negative = inhibition, usual class: inhibitors. hit rate 1.8% among 300,000; calls by dose curve; tested in HEK293 cells; note: potency is the fitted concentration of half-maximal effect; % is set by controls: 0 for no effect and ±100 for the full control effect
# HCV inhibitor: HCV inhibition. Huh7.5.1 HCVcc-Cre infection, luciferase reporter, 44 h. Potency, µM (top dose mostly 41.8 µM), inactives show at the highest dose activity change, negative = inhibition, actives largely listed as inhibitors. hit rate 3.4% among 340,000. AID 651820; active = well fitted inhibition curve with a large enough effect; inconclusive = small, poorly fitted or top-dose-only effect, or another doubt; inactive = no such curve, though single readings can be large or run the other way; note: potency is the fitted concentration of half-maximal effect; % is set by controls: 0 for no effect and ±100 for the full control effect
#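 Antiviral activity was scored by luciferase reporter output from cells infected with HCVcc-Cre (~0.5 moi) in presence of compound, 44 h infection period, cells seeded 1,000/well 4 h prior.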
# Lassa entry inh: blocks Lassa virus binding to or entry into cells; AID 540256; Lassa virus pseudotype entry inhibition, cell reporter; hit rate 1.2% among 300,000; Potency, µM (titrated, usually from 37.9 µM), for inactives: at the top dose activity change, negative = inhibition, usual class: inhibitors; calls by dose curve; tested in HEK293 cells; note: potency is the fitted concentration of half-maximal effect; % is set by controls: 0 for no effect and ±100 for the full control effect; nearly all actives have a fitted effect of over 50% in size
# FMDV inh: foot and mouth disease virus antiviral activity; FMDV antiviral cell-based qHTS; Potency, µM (doses to about 57.9 µM), for inactives: top-dose activity change, negative = inhibition, hits mostly inhibitors; hit rate 1.2% among 410,000; AID 1159524; calls by dose curve; tested in HEK293T cells; note: read-out not given here; potency is the fitted concentration of half-maximal effect; % is set by controls: 0 for no effect and ±100 for the full control effect; nearly all actives have a fitted effect of over 45% in size
# SARS PLpro yeast: SARS-CoV PLP inhibition in yeast. S. cerevisiae expressing SARS-CoV PLpro, growth rescue. Potency, µM (top dose mostly 32.9 µM), inactives show at the top dose activity, positive = growth rescue, most hits filed as activators. hit rate 0.19% among 330,000; calls by dose curve; note: potency is the fitted concentration of half-maximal effect; 0% is about no effect; nearly all actives have a fitted effect of over 55% in size
# * marks the source's active call; other numbers are inactive results; ? = inconclusive; · = no result shown; [ ] = dose if it differs, or a comment. A selection: hits, their analogues and other compounds. The true share with any hit is near 8%.
SMILES,HCMV antiviral,Marburg entry inh,HCV inhibitor,Lassa entry inh,FMDV inh,SARS PLpro yeast
O=C1OCC2=C1C(c1ccc3c(c1)OCO3)Sc1ccccc1N2 (centres undefined),?,?,?,-12.4%,-29.3%,-0.7%
COc1ccc(OC)c(N(CCN2C(=O)c3ccccc3C2=O)C(=O)CCl)c1,-97.7*,·,·,·,?,·
Cc1cccc(NC(=O)NC(C)C(c2cccs2)N2CCOCC2)c1 (centres undefined),-67.0*,·,6.4%,·,-20.9%,2.2%
COCCCNC(=O)c1ccc(Cn2c(=O)c3ccccc3n(CC(=O)Nc3c(C)cccc3C)c2=O)cc1,-3.8,-7.4%[46.1 µM],·,-1.4%[46.1 µM],-5.8%,·
Nc1nonc1C(=O)NCCNCc1c(OCc2ccccc2F)ccc2ccccc12,6.3,?,14.1µM*,?,?,0.3%
Cc1ccc(-c2nn3c(C)nnc3s2)cc1NCc1c(F)cccc1Cl,-76.1*,9.2µM*,?,?,·,-4.2%
CC(=O)C(C)Oc1ccc2c3c(c(=O)oc2c1)CCCCC3 (centres undefined),3.9,12.0%,35.5µM*,19.8%,15.5%,25.5%
COc1ccc(-c2cnc(C)o2)cc1S(=O)(=O)Nc1ccc(C)c(N(C)C)c1,16.2,·,·,-2.4%[46.1 µM],55.4%,·
Cc1cc2c(cc1S(=O)(=O)CCC(=O)N1CCCCC1C)OCC(=O)N2 (centres undefined),-4.9,·,·,-28.9%[46.1 µM],-17.1%,·
Cc1c(NC(=O)c2sc3ccccc3c2Cl)cccc1-c1nc2ccccc2o1,26.4,·,·,-19.7%[46.1 µM],-13.8%,·
C[C@@H]1C=CCCO[C@]12C(=O)N(CC1CC1)c1cccc(Br)c12,-10.9,-10.1%[14.2 µM],·,·,·,·
O=C1/C(=C/c2ccc3c(c2)OCO3)SC(=S)N1CCC(=O)N(CCO)c1ccccc1,-67.6*,·,·,·,-22.7%,·
COc1cccc(-c2nc(NCCN3CCOCC3)c3ccccc3n2)c1O,13.5,-2.2%,10µM*,-3.0%,-16.1%,-9.8%
O=C(/C=C/c1cccc([N+](=O)[O-])c1)c1cccs1,-89.5*,?,?,?,-89.6%,-60.7%
Cc1oc2ncn(CC(C)C)c(=O)c2c1C(=O)NCCc1ccc(Cl)cc1,-3.2,·,·,-6.2%[46.1 µM],-4.0%,·
C/C(=N\NC(=O)c1nnn(-c2nonc2N)c1CN(C)c1ccccc1)c1cccs1,0.0,·,-16.3%,·,3.5%,-0.4%
Cc1ccc(N(CC(=O)N2CCc3ccccc32)C2=NC(=O)CS2)cc1,8.4,15.0%,6.31µM*,-1.7%,?,-1.2%
COc1ccccc1CNC(=O)c1cccc(NC(=O)c2ccccc2)c1,?,·,14.1µM*,·,-26.6%,-1.8%
Cc1ccc(NC(=O)Nc2nc3ccccc3s2)cc1NC(=O)Nc1nc2ccccc2s1,-74.3*,·,14.1µM*,·,4.4%,-0.9%
CCOC(=O)c1sc2ncn(CC(=O)Nc3ccc(OC)c(Cl)c3)c(=O)c2c1C,11.2,-18.8%[46.1 µM],·,6.9%[46.1 µM],-3.6%,·
CCc1c(C)nc2cc(-c3ccc(OC)c(OC)c3)nn2c1N1CCCC1,?,?,1.78µM*,?,·,-28.9%
COc1cc2c(cc1OC)[C@H]1C(=O)c3ccc4c(c3O[C@H]1CO2)C[C@@H](C(C)(C)O)O4,-21.4,·,?,·,0.0%,-8.3%
Nc1nc(CCl)nc(Nc2cccc3ccccc23)n1,-98.2*,·,0.562µM*,·,?,0.2%
COc1ccc(NC(=O)C2(S(=O)(=O)c3ccc(C)cc3)CC2)c(OC)c1,-8.8,?,·,-8.1%[46.1 µM],-9.8%,·
Cc1nc([N+](=O)[O-])c(Br)n1CC(=O)c1ccccc1,1.9,?,?,-27.0%,?,-9.7%
SMILES,HCMV antiviral,Marburg entry inh,HCV inhibitor,Lassa entry inh,FMDV inh,SARS PLpro yeast
c1ccc2sc(-c3cc4c(c(OC5CCOC5)c3)OCCN(Cc3cccn3-c3nccs3)C4)nc2c1 (centres undefined),·,·,·,·,-7.0%,·
Clc1ccccc1-c1nc(NCCN2CCOCC2)c2ccccc2n1,·,·,·,·,7.0%,·
CCn1c(SCC(=O)NC2CCCC2)nnc1C(C)NC(=O)c1ccccc1F (centres undefined),-22.9,-0.8%[46.1 µM],5.9%,9.2%[46.1 µM],-1.4%,3.0%
Cc1ccc(OCCSc2ncccn2)c(C)c1,-37.5,?,-11.1%,10µM*,6.7%,-1.6%
C=CCNc1cccc2c1S(=O)(=O)N[C@@H](C)CO2,-16.6,·,·,·,·,·
COc1cccc(-c2csc(NC(=O)Nc3ccccc3)n2)c1,?,·,11.2µM*,·,25.1µM*,-3.7%
COc1ccc(CCn2c(C3CCCCC3)nc3c(c(=O)c4ccccc4n3C)c2=O)cc1OC,?,?,?,-25.6%[46.1 µM],-18.4%,5.7%
COC(=O)c1ccc(Nc2cc(C)nc3ccc(C)cc23)cc1,3.2,12.6µM*,10µM*,?,0.0%,-3.1%
CCOc1c(Cl)cc(Cl)cc1CNCCSc1nnnn1C,-1.9,1.1%[46.1 µM],·,-20.8%[46.1 µM],-12.0%,·
COc1ccc(NC(=O)c2ccc(CN3CCc4ccccc4C3)cc2)cc1OC,-64.1*,·,12.6µM*,·,-28.7%,3.4%
COC(=O)c1cccnc1-n1c(=O)c2cccnc2n(Cc2cccc([N+](=O)[O-])c2)c1=O,-85.8*,·,-3.5%,·,-16.0%,4.1%
Cc1ccccc1C1(CC(=O)N2CCCC2c2nccs2)CC(=O)N(C2CCCC2)C1=O (centres undefined),·,·,·,·,48.8%,·
CC(C)(C)NC(=O)NC(=O)COc1ccc(Br)cc1Br,83.7,?,-22.0%,5.8µM*,?,-56.3%
COc1ccc(OCC(=O)N2CCN(c3nnc(-c4ccc(C)cc4)c4ccccc34)CC2)cc1,-28.8,?,8.91µM*,?,28.2µM*,-2.4%
COC(=O)C(CC(=O)c1ccc(Cl)cc1)c1ccccc1 (centres undefined),-101.1*,18.5%,3.5%,?,3.8%,·
Oc1ccccc1-c1nc(NCCN2CCOCC2)c2ccccc2n1,38.3,1.5%,7.08µM*,5.5%,?,-1.0%
CC(CCc1ccccc1)NCCC#N (centres undefined),-0.1,?,8.2%,-19.3%[46.1 µM],-16.4%,-0.8%
COc1ccc(-c2noc3c2-c2nc(-c4c(F)cccc4F)sc2CC3)cc1,9.3,·,3.55µM*,·,?,0.3%
CN(Cc1ccccc1O)CC1CCCN(CCc2ccc(Cl)cc2)C1 (centres undefined),6.5,·,10µM*,·,-20.9%,1.9%
COc1ccc2nc(C)cc(N/N=C/c3ccccc3)c2c1,·,?,10µM*,?,-4.3%,-1.7%
